Laboratory results from PubChem BioAssay (NCATS).
Records with an inconclusive call do not appear. Calls of active or inactive are those of the source. Calls come from the whole dose curve; as a rule, active = well fitted curve in the direction sought with a large enough effect; inconclusive = small, poorly fitted or top-dose-only effect, or another doubt; inactive = no such curve, though single readings can be large; an effect the other way counts as inactive or inconclusive.

Assays:
[1] = target: Cellular tumor antigen p53 (Homo sapiens) (UniProt P04637); assay: Primary qHTS for small molecule compounds that upregulate eGFP-tagged delta133p53alpha (in N-terminal) cells. (AID 2060322); conditions: NCI-H358 eGFP-delta133p53alpha fluorescence, 24 h; activation: stronger effect = higher value;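 note: cells pre-induced with doxycycline then dosed without doxycycline; 0% = DMSO vehicle and 100% = reference activator; nearly all actives have a fitted effect of over 75% in size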
Summary of the method: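 NCI-H358 cells pre-induced 24 h with 10 ng/ml doxycycline for eGFP-delta133p53alpha, plated dox-free and exposed 24 h at 37C to titrated compounds. Fixed, Hoechst-stained; gated GFP peak intensity by laser scanning cytometry, normalized to DMSO (0%) and 57.5 uM 5-azacytidine (100%).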

[2] = target: Aldehyde dehydrogenase, mitochondrial (Homo sapiens) (UniProt P05091); assay: qHTS for Inhibitors of the Aldehyde Dehydrogenase Family (ALDH2) Primary screen (AID 2061308); conditions: ALDH2 enzyme inhibition qHTS, 1536-well; series mostly up to 56 µM;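 note: plate controls were vehicle for no effect and reference inhibitor for full effect; nearly all actives have a fitted effect of over 55% in size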
[3] = target: Retinaldehyde dehydrogenase 3 (Homo sapiens) (UniProt P47895); assay: qHTS for Inhibitors of the Aldehyde Dehydrogenase Family (ALDH1A3) Validation screen (AID 2061312); conditions: ALDH1A3 enzyme inhibition qHTS validation, fluorescence; series mostly up to 84.7 µM; note: % is set by controls: 0 for no effect and ±100 for the full control effect; nearly all actives have a fitted effect of over 45% in size
[4] = target: Retinaldehyde dehydrogenase 3 (Homo sapiens) (UniProt P47895); assay: qHTS for Inhibitors of the Aldehyde Dehydrogenase Family (ALDH1A3) Primary screen (AID 2061315); conditions: ALDH inhibition qHTS; series mostly up to 56 µM;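 note: plate controls were DMSO vehicle for no effect and reference inhibitor for full effect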

Sequence of Cellular tumor antigen p53 (Homo sapiens) (P04637 whole entry, looked up): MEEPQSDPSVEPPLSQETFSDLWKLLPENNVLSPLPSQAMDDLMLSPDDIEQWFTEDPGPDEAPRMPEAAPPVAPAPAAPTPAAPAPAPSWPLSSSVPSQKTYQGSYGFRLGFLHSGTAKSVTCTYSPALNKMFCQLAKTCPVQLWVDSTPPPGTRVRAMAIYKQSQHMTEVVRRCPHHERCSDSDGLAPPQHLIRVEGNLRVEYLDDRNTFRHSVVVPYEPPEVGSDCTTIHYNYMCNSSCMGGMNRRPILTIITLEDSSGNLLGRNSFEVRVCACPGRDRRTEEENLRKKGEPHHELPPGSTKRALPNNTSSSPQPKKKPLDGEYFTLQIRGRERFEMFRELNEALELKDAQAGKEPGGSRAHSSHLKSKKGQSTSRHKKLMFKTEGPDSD

Cc1cc(C(=O)Cn2cc(C#N)ccc2=O)c(C)n1Cc1ccccc1
inactive: activation [1] 6.21% | Potency [2] | Potency [3] | Potency [4]

C[C@@H]1C(=O)O[C@H]2[C@@H](O)C34[C@H]5C[C@@H](C(C)(C)C)C36[C@@H](OC(=O)[C@@H]6O)O[C@@]4(C(=O)O5)[C@@]12O (stereo not given in full)
inactive: activation [1] 5.25% | Potency [2] | Potency [3] | Potency [4]

Cc1oc(S(=O)(=O)N2CCCCC2)cc1NC(=O)Nc1ccccc1
inactive: activation [1] 0.955% | Potency [2] | Potency [3] | Potency [4]

COC(=O)C(Cc1ccc(OCCn2c(=O)sc3cc(C(=O)c4ccccc4)ccc32)cc1)C(=O)OC
inactive: activation [1] -10.5% | Potency [2] | Potency [3] | Potency [4]

CNc1cc(OC)c(C(=O)N[C@@H]2CCN(Cc3ccccc3)[C@@H]2C)cc1Cl
inactive: activation [1] 12.4% | Potency [2] | Potency [3] | Potency [4]

CCCCCCOc1cc2c(cc1N(C)c1ncc(C(=O)O)cn1)C(C)(C)CCC2(C)C
inactive: activation [1] -3.82% | Potency [2] | Potency [3] | Potency [4]

CC(C)(C)c1ccc(S(=O)(=O)NCc2ccc(C(=O)Nc3cccnc3)cc2)cc1
inactive: activation [1] 1.91% | Potency [2] | Potency [3] | Potency [4]

CCCCc1nc(Cl)c(CO)n1Cc1ccc(-c2ccccc2-c2nnn[nH]2)cc1
inactive: activation [1] -18.1% | Potency [2] | Potency [3] | Potency [4]

C[C@@H](O)[C@H](NC(=O)c1ccc(C#Cc2ccc(CN3CCOCC3)cc2)cc1)C(=O)NO
inactive: activation [1] -6.68% | Potency [2] | Potency [3] | Potency [4]

O=C(C(Cc1cccc(C(F)(F)F)c1)NS(=O)(=O)c1cc(F)c2c(c1)CCNC2)N1CCCC1 (stereo not given)
inactive: activation [1] -13.4% | Potency [2] | Potency [3] | Potency [4]

CN(C)[C@@H]1CCc2[nH]c3ccc(NC(=O)c4ccc(F)cc4)cc3c2C1
inactive: activation [1] 0.477% | Potency [2] | Potency [3] | Potency [4]

NC1=NC2(c3cc(NC(=O)c4ccc(F)cn4)ccc3F)COCC2CS1 (stereo not given)
inactive: activation [1] -6.68% | Potency [2] | Potency [3] | Potency [4]

CC(C)n1c(=O)c(C(=O)NC2CC3CCC(C2)N3C[C@@H](O)CN(C)S(C)(=O)=O)cc2ccccc21 (stereo not given in full)
inactive: activation [1] -10.5% | Potency [2] | Potency [3] | Potency [4]

CC[C@H]1OC(=O)C[C@@H](O)[C@H](C)[C@@H](O[C@@H]2O[C@H](C)[C@@H](O)[C@H](N(C)C)[C@H]2O)[C@@H](CCN2C[C@H](C)C[C@H](C)C2)C[C@@H](C)C(=O)/C=C/C(C)=C/[C@@H]1CO[C@@H]1O[C@H](C)[C@@H](O)[C@@H](OC)[C@H]1OC
inactive: activation [1] -8.59% | Potency [2] | Potency [3] | Potency [4]

O=C(Nc1ccccc1)c1ccc(Nc2nnc(-c3ccc(O)cc3)c3ccccc23)cc1
inactive: activation [1] 2.39% | Potency [2] | Potency [3] | Potency [4]

NC(=O)c1cccc2[nH]c(-c3ccc(C4CCCN4)cc3F)nc12 (stereo not given)
inactive: activation [1] 0% | Potency [2] | Potency [3] | Potency [4]

O=C(O)C[C@@H](NC(=O)c1cc(-c2ccc(-c3ccncc3)cc2)cs1)c1ccccc1
inactive: activation [1] -1.43% | Potency [2] | Potency [3] | Potency [4]

O=S(=O)(Cc1ccccc1)Nc1ccc(-c2ccc3c(cnn3-c3ccc(F)cc3)c2)c(C(F)(F)F)c1
inactive: activation [1] -1.91% | Potency [2] | Potency [3] | Potency [4]

Cn1c(=O)c2c(ncn2Cc2ccc(C(C)(C)C)cc2)n(C)c1=O
inactive: activation [1] -5.25% | Potency [2] | Potency [3] | Potency [4]

Oc1ccc2nc(CN3CCC(Cc4ccccc4F)CC3)[nH]c2c1
inactive: activation [1] -1.91% | Potency [2] | Potency [3] | Potency [4]

O=C(Nc1ccc(S(=O)(=O)Nc2nccs2)cc1)C(c1ccccc1)c1ccccc1
inactive: activation [1] -2.86% | Potency [2] | Potency [3] | Potency [4]

O=c1cc(OCc2ccc(F)cc2)ccn1-c1ccc(OCCN2CCCC2)cc1
inactive: activation [1] -0.955% | Potency [2] | Potency [3] | Potency [4]

O=C(O)c1ccc(S(=O)(=O)N(Cc2ccc(OC(F)(F)F)cc2)c2ncc(C(F)(F)F)cc2Cl)cc1
inactive: activation [1] -2.86% | Potency [2] | Potency [3] | Potency [4]

O=C1CC2(CCCC2)[C@H](O)C(=O)N1CCCCN1CCN(c2ncccn2)CC1
inactive: activation [1] 4.77% | Potency [2] | Potency [3] | Potency [4]

Cc1onc(-c2ccccc2)c1C(=O)N1CCN(c2ccc([N+](=O)[O-])cc2Cl)CC1
inactive: activation [1] -0.477% | Potency [2] | Potency [3] | Potency [4]
